# Measured values from PubChem BioAssay (Tox21).
# Where “and” joins values, the source holds several entries; their conditions need not be identical. Identical values can stand only once. Records with an inconclusive call do not appear. Some compounds were tested as several samples or in several runs, with calls that do not always agree. Calls of active or inactive are those of the source. Calls come from the whole dose curve; as a rule, active = well fitted inhibition curve with a large enough effect in the signal ratio in the repeat runs; inconclusive = weak or mixed curves, or effect the other way; inactive = flat fitted curve, though single readings scatter; the % refers to the signal ratio.
# Assay: qHTS assay for small molecule disruptors of the mitochondrial membrane potential (AID 720635)
# Conditions: HepG2 mitochondrial membrane potential, Mito-MPS dye ratio; series mostly up to 83.2 µM
# Method in brief: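 HepG2 cells (2,000/well) attached overnight at 37C, then took compound for 1 hr at 37C, 5% CO2. Mito-MPS dye was added for 30 min; fluorescence was read at 490/535 nm (monomers) and 540/590 nm (aggregates).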
# Potency is the fitted concentration of half-maximal effect.
row,Compound,Potency
1,CC(N)=O,inactive
2,CCCCCCCCCCCCc1ccccc1O,2.14 µM (active) and 2.43 µM (active)
3,N[C@@H]1CONC1=O,inactive
4,O=C(Cl)c1cccc(C(=O)Cl)c1,inactive
5,CC(=O)CC(=O)Nc1ccc2[nH]c(=O)[nH]c2c1,inactive
6,C1COC(NC(C2CC2)C2CC2)=N1,inactive
7,CCCCCC(=O)O[C@]1(C(C)=O)CC[C@H]2[C@@H]3CCC4=CC(=O)CC[C@]4(C)[C@H]3CC[C@@]21C,11.9 µM (active) and 15.2 µM (active)
8,c1cc(C(c2ccc(OCC3CO3)cc2)C(c2ccc(OCC3CO3)cc2)c2ccc(OCC3CO3)cc2)ccc1OCC1CO1 (stereo not drawn),inactive
9,CC(C)(c1ccccc1)c1ccc(Nc2ccc(C(C)(C)c3ccccc3)cc2)cc1,21.7 µM (active) and 27.3 µM (active)
10,C=CC(=O)OCCCCCCOC(=O)C=C,inactive
11,CCC(C)(Oc1ccc(C2(c3ccc(OC(C)(CC)C(=O)O)cc3)CCCCC2)cc1)C(=O)O (stereo not drawn),inactive
12,O=C(OCc1ccccc1)c1ccc(O)cc1,13.3 µM (active) and 15.4 µM (active)
13,COc1nc(C)nc(Cl)c1NC1=NCCN1,inactive
14,O=Nc1ccc(Nc2ccccc2)cc1,21.8 µM (active)
15,CCC(=O)/C=C/C1C(C)=CCCC1(C)C (stereo not drawn),27.3 µM (active)
16,COc1ccc(COC(C)=O)cc1,inactive
17,CCCCCCCCCCCCCC[P+](CCCC)(CCCC)CCCC,542 nM (active) and 486 nM (active)

row,Compound,Potency
1,Oc1ccc(Cl)cc1Cc1cc(Cl)ccc1O,1.88 µM (active) and 1.24 µM (active) and 1.22 µM (active)
2,O,31 µM (active)
3,CC(C)(C)NC(=O)[C@@H]1CN(Cc2cccnc2)CCN1C[C@@H](O)C[C@@H](Cc1ccccc1)C(=O)N[C@H]1c2ccccc2C[C@H]1O,7.5 µM (active)
4,CCn1c2ccccc2c2cc(N)ccc21,27 µM (active) and 24.3 µM (active) and 7.7 µM (active)
5,Cc1c(O)cccc1C(=O)N[C@@H](CSc1ccccc1)[C@H](O)CN1C[C@H]2CCCC[C@H]2C[C@H]1C(=O)NC(C)(C)C,10.6 µM (active) and 7.49 µM (active)
6,Nc1ccc2cc3ccccc3cc2c1,1.39 µM (active) and 1.37 µM (active)
7,NC(=Nc1ccccc1)Nc1ccccc1,3.35 µM (active) and 15.4 µM (active)
8,CC(=O)Nc1ccc(C(=O)CCl)cc1,inactive and 27.3 µM (active)
9,BrC1CCC(Br)C(Br)CCC(Br)C(Br)CCC1Br (stereo not drawn),3.84 µM (active) and 9.19 µM (active)
10,COc1ccc(Cc2cnc(N)nc2N)cc1OC,inactive
11,CCCCC(CC)COC(=O)CC(C(=O)OCC(CC)CCCC)S(=O)(=O)O (stereo not drawn),58.8 µM (active)
12,CC[C@]1(O)C[C@@H]2CN(CCc3c([nH]c4ccccc34)[C@@](C(=O)OC)(c3cc4c(cc3OC)N(C)[C@H]3[C@@](O)(C(=O)OC)[C@H](OC(C)=O)[C@]5(CC)C=CCN6CC[C@]43[C@@H]65)C2)C1,1.88 µM (active) and 944 nM (active)
13,CCCOC(=O)c1cc(O)c(O)c(O)c1,23.7 µM (active) and 48.3 µM (active) and 48.6 µM (active)
14,CCCN[C@H]1CCc2nc(N)sc2C1,inactive
15,CCOc1ccc2c(c1)C(C)=CC(C)(C)N2,inactive
16,CCCCCCC(O)CCCCCCCCCCC(=O)O (stereo not drawn),inactive and 54.5 µM (active)
